In PubChem BioAssay (NCI):
This is part of a sample that, as a whole, favours compounds with a hit. Of some 83,000 tested, about 20% had one in any assay.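 In brief: 96-well plates, 48 h treatment, single concentration, percent growth endpoint.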 Calls of active or inactive are those of the source. The calls were made as follows: active = growth percent below 10; inactive = the rest.

Tests used:
Assay in all cases: NCI-60 one-dose screen, 48 h (100 = growth as untreated, 0 = no growth, -100 = all killed)
Conditions in all cases: 10 µM unless noted
[1] = tested on: NCI-H23 lung
[2] = tested on: NCI-H226 lung
[3] = tested on: NCI-H322M lung
[4] = tested on: HOP-62 NSCLC
[5] = tested on: NCI-H460 lung
[6] = tested on: HOP-92 NSCLC
[7] = tested on: NCI-H522 lung
[8] = tested on: A549/ATCC NSCLC
[9] = tested on: 786-0 renal
[10] = tested on: COLO 205 colon
[11] = tested on: DU-145 prostate
[12] = tested on: MALME-3M melanoma
[13] = tested on: MDA-MB-231 breast
[14] = tested on: RXF 393 renal
[15] = tested on: SF-268 CNS
[16] = tested on: SF-295 CNS
[17] = tested on: SF-539 CNS
[18] = tested on: UACC-257 melanoma
[19] = tested on: M14 melanoma

Measured: growth

COc1cc(C)c(C2C(C#N)=C(N)Oc3n[nH]c(-c4cccs4)c32)cc1C(C)C (configuration not stated)
inactive: [1] 93.9% | [2] 101% | [3] 108% | [4] 96.8% | [5] 107% | [6] 99.7% | [7] 91.2% | [8] 86.7% | [9] 103% | [10] 118% | [11] 108% | [12] 121% | [13] 107% | [14] 99.5% | [15] 101% | [16] 101% | [17] 104% | [18] 90.4% | [19] 105%

NC(=NCCCOc1ccc(Cl)cc1)Nc1ccc(C(F)(F)F)cc1
inactive: [1] 33.4% | [2] 97.5% | [3] 34.9% | [4] 48.3% | [5] 18.4% | [6] 20.9% | [7] 42.5% | [8] 49.4% | [9] 53.4% | [11] 20.4% | [13] 10.1% | [14] 71.4% | [15] 46% | [16] 43.9% | [17] 48.7% | [18] 11.7%
active: [10] -67.1% | [12] -49.3% | [19] -47.8%

CC(=O)c1cc2c(N)c(C(=O)Nc3ccccc3)sc2nc1C
inactive: [1] 91.5% | [2] 92% | [3] 50.8% | [4] 75.1% | [5] 15.9% | [6] 57.6% | [7] 66.5% | [8] 28.4% | [9] 77.2% | [11] 75.5% | [12] 89.2% | [13] 85.1% | [14] 85.1% | [15] 93.1% | [16] 64.2% | [17] 72.5% | [18] 68.4% | [19] 43.5%
active: [10] 4.95%

CC1=C(O)C(=O)C(C(C#N)(C#N)C(C#N)C#N)C1 (configuration not stated)
inactive: [1] 92.4% | [2] 96.4% | [3] 85.8% | [4] 108% | [5] 102% | [6] 112% | [7] 85.8% | [8] 101% | [9] 106% | [10] 105% | [11] 94.7% | [12] 113% | [13] 124% | [14] 110% | [15] 84.4% | [16] 101% | [17] 104% | [18] 105% | [19] 101%

CC(=O)O[C@H]1C(=O)[C@@]2(C)[C@H]([C@H](OC(=O)c3ccccc3)[C@]3(O)C[C@H](OC(=O)[C@H](OC(=O)CCC(=O)OC4CCC(S/N=C(N)/N=C(\N)N(C)C)CC4)[C@@H](NC(=O)c4ccccc4)c4ccccc4)C(C)=C1C3(C)C)[C@]1(OC(C)=O)CO[C@@H]1C[C@@H]2O (some centres not stated)
active: [5] 7.58% | [7] -25.7% | [10] -8.92% | [11] 0.0949% | [16] -10.5% | [17] -19.7%
inactive: [1] 39.3% | [2] 75.6% | [3] 17.8% | [4] 29.7% | [6] 54.9% | [8] 28.5% | [9] 33.3% | [12] 66.8% | [13] 22.8% | [14] 10.6% | [15] 38.1% | [18] 58% | [19] 30.1%

C=C1C(=O)O[C@H]2[C@H]1CC/C(COC(=O)NCc1ccc(OC)c(OC)c1)=C\CC[C@@]1(C)O[C@@H]21
active: [7] -65.5% | [10] 8.26%
inactive: [1] 45.8% | [2] 85.9% | [3] 97.6% | [4] 87.8% | [5] 87.8% | [6] 66.2% | [8] 97.9% | [9] 81.6% | [11] 28.6% | [12] 61.5% | [13] 55% | [14] 20.7% | [15] 79.8% | [16] 88.2% | [17] 42.9% | [18] 64.2% | [19] 61.5%

O=c1ccccc(-c2ccc(-c3ccco3)cc2)c1O
inactive: [1] 19.1% | [2] 21.7% | [3] 21.6% | [6] 60.1% | [7] 27.3% | [8] 13.3% | [9] 10.6% | [10] 26.3% | [11] 19.7% | [12] 15.1% | [13] 40.2% | [14] 43.9% | [15] 11% | [16] 20.5%
active: [4] 6.97% | [5] 2.15% | [17] -2.44% | [18] 0.169% | [19] -2.99%

CCCCC[C@H]1C/C=C2/C(=O)C=C[C@@H]2C/C=C\CCCC(=O)O1
active: [1] -17.4% | [2] -65.1% | [3] -52.7% | [4] -46.3% | [5] -1.5% | [6] -39.5% | [7] -78.4% | [8] -23.6% | [9] -76.4% | [10] -47.6% | [11] -32.4% | [12] -24.8% | [13] 7.59% | [14] -89.9% | [15] 3.72% | [16] -33.5% | [17] -71.4% | [18] -49.4% | [19] -29.3%
